In all, about 5,500 compounds went through this assay and about 2,000 (36%) were called active. Roughly 18% stayed inconclusive and do not appear here. No stated cut-off is given here; in the data, active means normalized growth mostly below about 0.91 (no sharp cut-off); inconclusive means no clear call, values can overlap the other calls; inactive means mostly above about 0.92. The list shows a part of the results.
Assay: chemical genetic growth profiling, strain panel (AID 1159580);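 further: tested at 20 µM; growth read once vehicle control cultures reached saturation at 30 °C; 1 = growth at the plate median or of vehicle wells; lower values mean less growth of the strain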
Conditions: growth OD

Measured: normalized growth

COC1=CC23CCCN2CCc2cc4c(cc2C3C1O)OCO4 (centres undefined)
inactive: S. cerevisiae deletion strains, locus YJL187C, strain SWE1, active compounds read low 1.02 | S. cerevisiae deletion strains, locus YJR043C, strain POL32, active compounds read low 0.999 | S. cerevisiae deletion strains, locus YJR066W, strain TOR1, active compounds read low 0.92 | S. cerevisiae deletion strains, locus YJR075W, strain HOC1, active compounds read low 1.01 | S. cerevisiae deletion strains, locus YKL009W, strain mrt4, active compounds read low 1.01 | S. cerevisiae deletion strains, locus YKL068W, active compounds read low 1 | S. cerevisiae deletion strains, locus YKL085W, strain MDH1 (second series), active compounds read low 1.01 | S. cerevisiae deletion strains, locus YKL085W, strain MDH1, active compounds read low 1.01 | S. cerevisiae deletion strains, locus YKL160W, strain elf1, active compounds read low 1.02 | S. cerevisiae deletion strains, locus YKL190W, strain CNB1, active compounds read low 1 | S. cerevisiae deletion strains, locus YKR001C, strain vps1, active compounds read low 1.01 | S. cerevisiae deletion strains, locus YKR026C, strain gcn3, active compounds read low 1.02 | S. cerevisiae deletion strains, locus YKR091W, strain srl3, active compounds read low 1.02 | S. cerevisiae deletion strains, locus YLL001W, strain dnm1, active compounds read low 1.02 | S. cerevisiae deletion strains, locus YLL026W, active compounds read low 1.02 | S. cerevisiae deletion strains, locus YLL041C, strain sdh2, active compounds read low 1.02 | S. cerevisiae deletion strains, locus YLR027C, strain aat2, active compounds read low 1.01 | S. cerevisiae deletion strains, locus YLR039C, strain RIC1, active compounds read low 1.04 | S. cerevisiae deletion strains, locus YLR058C, strain SHM2, active compounds read low 1 | S. cerevisiae deletion strains, locus YLR102C, strain apc9, active compounds read low 1 | S. cerevisiae deletion strains, locus YLR113W, strain HOG1, active compounds read low 0.959 | S. cerevisiae deletion strains, locus YLR221C, strain rsa3, active compounds read low 1.03 | S. cerevisiae deletion strains, locus YLR258W, strain gsy2, active compounds read low 1.02 | S. cerevisiae deletion strains, locus YLR262C, strain YPT6 (second series), active compounds read low 1.04 | S. cerevisiae deletion strains, locus YLR262C, strain YPT6, active compounds read low 1.04 | S. cerevisiae deletion strains, locus YLR268W, strain sec22, active compounds read low 1.02 | S. cerevisiae deletion strains, locus YLR320W, strain mms22, active compounds read low 1.05 | S. cerevisiae deletion strains, locus YLR330W, strain CHS5, active compounds read low 1 | S. cerevisiae deletion strains, locus YLR342W, strain FKS1 (second series), active compounds read low 0.997 | S. cerevisiae deletion strains, locus YLR342W, strain FKS1, active compounds read low 1.02 | S. cerevisiae deletion strains, locus YLR357W, strain rsc2, active compounds read low 1.06 | S. cerevisiae deletion strains, locus YLR370C, strain arc18, active compounds read low 1.03 | S. cerevisiae deletion strains, locus YLR371W, strain rom2, active compounds read low 1.01 | S. cerevisiae deletion strains, locus YLR384C, strain iki3, active compounds read low 1.02 | S. cerevisiae deletion strains, locus YLR418C, strain cdc73, active compounds read low 0.992 | S. cerevisiae deletion strains, locus YML016C, strain PPZ1, active compounds read low 1 | S. cerevisiae deletion strains, locus YML032C, strain rad52, active compounds read low 0.98 | S. cerevisiae deletion strains, locus YML120C, strain ndi1, active compounds read low 1.02 | S. cerevisiae deletion strains, locus YML124C, strain tub3, active compounds read low 1 | S. cerevisiae deletion strains, locus YMR058W, strain fet3, active compounds read low 1.03 | S. cerevisiae deletion strains, locus YMR078C, strain ctf18, active compounds read low 1.01 | S. cerevisiae deletion strains, locus YMR125W, strain sto1, active compounds read low 1.04 | S. cerevisiae deletion strains, locus YMR129W, active compounds read low 1.02 | S. cerevisiae deletion strains, locus YMR205C, strain PFK2, active compounds read low 1.05 | S. cerevisiae deletion strains, locus YMR223W, strain ubp8, active compounds read low 1.01 | S. cerevisiae deletion strains, locus YMR231W, strain pep5, active compounds read low 1.02 | S. cerevisiae deletion strains, locus YMR307W, strain GAS1, active compounds read low 0.984 | S. cerevisiae deletion strains, locus YNL067W, strain RPL9B, active compounds read low 0.99 | S. cerevisiae deletion strains, locus YNL071W, strain lat1, active compounds read low 1.02 | S. cerevisiae deletion strains, locus YNL183C, strain NPR1, active compounds read low 0.926 | S. cerevisiae deletion strains, locus YNL209W, strain ssb2, active compounds read low 1.02 | S. cerevisiae deletion strains, locus YNL233W, strain BNI4, active compounds read low 0.989 | S. cerevisiae deletion strains, locus YNL248C, strain rpa49, active compounds read low 1.04 | S. cerevisiae deletion strains, locus YNL250W, strain rad50, active compounds read low 1.01 | S. cerevisiae deletion strains, locus YNL271C, strain bni1, active compounds read low 1.01 | S. cerevisiae deletion strains, locus YNL298W, strain CLA4, active compounds read low 1.01 | S. cerevisiae deletion strains, locus YNL307C, strain MCK1, active compounds read low 1.01 | S. cerevisiae deletion strains, locus YNL322C, strain KRE1 (second series), active compounds read low 1.02 | S. cerevisiae deletion strains, locus YNR049C, strain mso1, active compounds read low 1.05 | S. cerevisiae deletion strains, locus YNR052C, strain pop2, active compounds read low 1 | S. cerevisiae deletion strains, locus YOL012C, strain htz1 0.879 | S. cerevisiae deletion strains, locus YOL147C, strain pex11, active compounds read low 1.01 | S. cerevisiae deletion strains, locus YOR001W, strain rrp6, active compounds read low 1.04 | S. cerevisiae deletion strains, locus YOR061W, strain CKA2, active compounds read low 1.01 | S. cerevisiae deletion strains, locus YOR069W, strain VPS5, active compounds read low 1.01 | S. cerevisiae deletion strains, locus YOR070C, strain gyp1, active compounds read low 1.02 | S. cerevisiae deletion strains, locus YOR080W, strain dia2, active compounds read low 1.03 | S. cerevisiae deletion strains, locus YOR083W, strain WHI5, active compounds read low 1.03 | S. cerevisiae deletion strains, locus YOR106W, strain vam3, active compounds read low 1.03 | S. cerevisiae deletion strains, locus YOR136W, strain idh2, active compounds read low 1.01 | S. cerevisiae deletion strains, locus YOR144C, strain elg1, active compounds read low 1.01 | S. cerevisiae deletion strains, locus YOR184W, strain ser1, active compounds read low 0.999 | S. cerevisiae deletion strains, locus YOR231W, strain MKK1, active compounds read low 0.972 | S. cerevisiae deletion strains, locus YOR265W, strain rbl2, active compounds read low 1.05 | S. cerevisiae deletion strains, locus YOR270C, strain vph1, active compounds read low 1.09 | S. cerevisiae deletion strains, locus YOR290C, strain snf2, active compounds read low 1 | S. cerevisiae deletion strains, locus YOR316C, strain cot1, active compounds read low 1.01 | S. cerevisiae deletion strains, locus YPL051W, strain arl3, active compounds read low 1.02 | S. cerevisiae deletion strains, locus YPL055C, strain LGE1, active compounds read low 0.999 | S. cerevisiae deletion strains, locus YPL078C, strain atp4, active compounds read low 1.03 | S. cerevisiae deletion strains, locus YPL106C, strain sse1, active compounds read low 1.03 | S. cerevisiae deletion strains, locus YPL240C, strain hsp82, active compounds read low 1.02 | S. cerevisiae deletion strains, locus YPL256C, strain CLN2, active compounds read low 0.949 | S. cerevisiae deletion strains, locus YPR119W, strain clb2, active compounds read low 1 | S. cerevisiae deletion strains, locus YPR141C, strain kar3, active compounds read low 1.01 | S. cerevisiae deletion strains, locus YPR163C, strain tif3, active compounds read low 1.01 | S. cerevisiae deletion strains, locus YPR167C, strain met16, active compounds read low 0.998 | S. cerevisiae deletion strains, strain wtn01, active compounds read low 1.02 | S. cerevisiae strains, strain wild type, active compounds read low 1

Source: PubChem BioAssay AID1159580 (chemical genetic matrix, 2015)
